PHOSPHO1 inh: PHOSPHO1 (human) inhibition | Q8TCT1 | recombinant PHOSPHO1, absorbance phosphatase assay | inhibition, % at 13.3 µM | hit rate 1.1% among 290,000 | AID 1565; in the data active = inhibition above about 60%
APOBEC3A inh: blocks human APOBEC3A ssDNA deamination. P31941. recombinant A3A, FAM/TAMRA ssDNA deamination fluorescence. inhibition, % at 20 µM. hit rate 0.41% among 330,000. AID 493011;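 active = at least 40% inhibition at 20 µM here, with at most 30% in a related deaminase screen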
Target sequence (P31941 whole entry, looked up): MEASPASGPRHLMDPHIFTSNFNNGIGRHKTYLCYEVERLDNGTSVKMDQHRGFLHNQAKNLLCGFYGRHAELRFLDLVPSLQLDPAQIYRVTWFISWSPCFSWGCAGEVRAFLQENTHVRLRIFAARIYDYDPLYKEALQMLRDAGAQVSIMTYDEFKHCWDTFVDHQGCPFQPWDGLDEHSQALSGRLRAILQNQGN
Wnt act: activates Wnt/beta-catenin signaling in a reporter cell assay; hit rate 1.2% among 300,000; activator, plate reader; activation, % at 9.35 µM; in the data active = activation above about 30%, passing the limit was not always enough; inconclusive = no clear call, values can overlap the other calls
A3G deaminase: inhibitors of human APOBEC3G DNA deaminase; Q9HC16; recombinant A3G, ssDNA deamination FAM/TAMRA fluorescence; inhibition, % at 20 µM; hit rate 0.28% among 330,000;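 active = inhibition of at least 40% at 20 µM, with no more than 30% in the related APOBEC3A deaminase screen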
Target sequence (Q9HC16 whole entry, looked up): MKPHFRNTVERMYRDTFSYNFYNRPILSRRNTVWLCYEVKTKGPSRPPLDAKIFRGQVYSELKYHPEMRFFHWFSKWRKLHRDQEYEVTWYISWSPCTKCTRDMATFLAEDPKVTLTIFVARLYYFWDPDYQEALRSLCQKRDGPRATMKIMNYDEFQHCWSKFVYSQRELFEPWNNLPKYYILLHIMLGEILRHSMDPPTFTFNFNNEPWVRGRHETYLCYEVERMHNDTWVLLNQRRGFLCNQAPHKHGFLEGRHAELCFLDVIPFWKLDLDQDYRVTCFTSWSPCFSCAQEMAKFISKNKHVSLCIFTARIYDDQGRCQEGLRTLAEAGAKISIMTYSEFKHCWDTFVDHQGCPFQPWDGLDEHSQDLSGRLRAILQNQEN
esBAF inh: blocks esBAF chromatin remodeling in mouse ES cells. hit rate 2% among 350,000. AID 602393. reporter increase, % at 12.5 µM. Bmi1-luciferase knock-in reporter, 24 h; 100% = twice the neutral-well signal; in the data active = activation above about 40%; inconclusive = no clear call, values can overlap the other calls;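 note: a rise in the Bmi1 reporter signal indicates esBAF inhibition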
MITF act: MITF TRPM1 promoter activation in melanoma cells; SK-MEL-5 TRPM1-promoter luciferase, 24 h; % of positive control, neutral wells = 0; AID 588334; activation, % at 12.5 µM; hit rate 0.75% among 300,000;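 active = mean activation of at least 80% with every replicate also reaching 80%; inconclusive = mean reaches 80% but some replicate falls short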
A number is an active result; 0 = inactive; ? = inconclusive; - = not tested or not shown. Most compounds without a hit are left out; they make up all but 3.6% or so of the library.

SMILES	PHOSPHO1 inh	APOBEC3A inh	Wnt act	A3G deaminase	esBAF inh	MITF act
CCN1/C(=C/c2ccc3cc(C)cc(C)c3[n+]2CC)Sc2cc(C)ccc21	0	-	0	-	0	0
CC(=O)c1c(C)[nH]c(C(=O)OCC(=O)NCCc2ccc(F)cc2)c1C	0	0	0	0	0	0
S=c1[nH]nc(-c2ccc3ccccc3n2)n1-c1ccc(Cl)cc1	0	0	0	0	0	0
Cc1cccc(OCCN2C(=O)c3ccccc3C2=O)c1	0	0	0	0	-	0
COc1ccc(C(CC(=O)Nc2nccs2)n2cccc2)cc1 (stereo not given)	0	0	-	0	61	0
COc1cccc2sc3ccc(C#CC4(O)CCCCC4)cc3c(=O)c12	0	0	0	0	0	106.6
Cc1cc(C)nc(Sc2nc(Cl)nc(N(c3ccccc3)c3ccccc3)n2)n1	82.6	0	0	0	0	0
COc1ccc(S(=O)(=O)Nc2ccc3c(c2)C(=O)N([C@H](C)CO)C[C@H](C)[C@H](CN(C)Cc2ccc(C(=O)O)cc2)OCCCC[C@H](C)O3)cc1	-	-	-	-	0	-
COc1ccccc1OCCn1c(=O)sc2ccccc21	0	0	0	0	0	-
CC(C)CC#Cc1cnc2c(c1)C(=O)N([C@H](C)CO)C[C@@H](C)[C@H](CN(C)C(=O)c1ccccc1)O2	-	-	-	-	0	-
COc1ccc(C2(CNS(=O)(=O)c3ccccc3)CCOCC2)cc1	64	0	0	0	-	0
Cc1ccc2c(c1)sc1nc(=O)n(-c3ccc(Cl)cc3)c(=O)n12	0	0	-	0	0	-
C[C@H](CO)N1C[C@H](C)[C@@H](CN(C)Cc2ccc(C(F)(F)F)cc2)Oc2ccc(NS(C)(=O)=O)cc2CC1=O	-	-	-	-	0	-
Cc1ccccc1Nc1nc(N)nc(-c2oc3ccccc3c2C)n1	0	0	47	0	-	-
O=C(CSc1ncn(-c2ccccc2)n1)N1CCc2ccccc21	0	0	-	0	0	0
CCCCn1c(SCN2C(=O)c3ccccc3C2=O)nc2cc(S(N)(=O)=O)ccc21	90.0	-	-	-	0	0
O=C(Nc1cccc2[nH]ncc12)c1ccc(F)cc1	0	0	0	0	0	96.2
C=CCn1c(Cc2cccs2)nnc1SCC(=O)c1cccc(Br)c1	68	0	0	0	0	0
COc1ccc(C2=NNC(=O)CC2)cc1	0	0	0	0	-	0
CCCCn1cnc2sc(-c3ccccc3)cc2c1=O	0	0	-	0	-	91
COc1ccc(NC(=O)c2coc(C)c2)cc1	0	0	0	0	74.1	-
COc1ccc(C2CC(c3cccs3)=NN2C(=O)CSc2nnnn2C)cc1OC (stereo not given)	0	0	0	0	-	0
COc1ccc(S(=O)(=O)Nc2ccc3c(c2)C(=O)N([C@H](C)CO)C[C@H](C)[C@@H](CN(C)C)OCCCC[C@@H](C)O3)cc1	-	-	-	-	0	-
C/C(=N\Nc1nncc2ccccc12)c1ccc(O)cc1	0	0	0	0	0	0
CCCC(=O)Nc1ccc2c(c1)C(=O)N(C)C[C@@H](OC)[C@H](C)CN(C(=O)c1cnccn1)[C@@H](C)CO2	-	-	-	-	0	-
SMILES	PHOSPHO1 inh	APOBEC3A inh	Wnt act	A3G deaminase	esBAF inh	MITF act
c1ccc(COc2ccc(Nc3ncnc4nc[nH]c34)cc2)cc1	0	0	0	0	0	82.1
Cc1ccc(CNC(=O)C2CCCN(S(=O)(=O)c3c(C)noc3C)C2)cc1 (stereo not given)	0	0	0	0	0	0
O=C(CSc1nncs1)NCCCc1ccccc1	0	0	78	0	-	0
CCCCNC1=CC(=O)C(=O)c2ccccc21	60	0	0	0	-	0
O=C(C[C@@H]1C[C@H]2c3cc(NC(=O)Cc4ccncc4)ccc3O[C@H]2[C@@H](CO)O1)NCc1ccccn1	-	-	-	-	0	-
Cc1ccccc1-c1cnc2c(c1)C(=O)N([C@@H](C)CO)C[C@H](C)[C@H](CN(C)Cc1ccncc1)O2	-	-	-	-	0	-
O=C(N/N=C/c1ccccc1O)NC12CC3CC(CC(C3)C1)C2	0	0	0	0	0	136
Cc1ccc2oc(Nc3nc(C)c(C)c(C)n3)nc2c1	0	0	41	0	-	-
Cc1nc(N)nc(C)c1Cc1ccccc1	0	0	0	0	0	0
O=C(CNCc1ccccc1Cl)NCc1ccco1	0	0	0	0	-	0
CN(C)CC(=O)N1CC[C@@H]2[C@H]1c1cc(-c3ccccc3F)ccc1N(C)[C@@H]2CO	-	-	-	-	0	-
O=[N+]([O-])c1ccc(/C=N\N2CCN(c3ccc(Cl)cc3)CC2)cc1	0	0	-	0	0	0
Cc1nc(N)sc1C(=O)N/N=C/c1ccccc1[N+](=O)[O-]	0	0	0	0	-	-
Cc1nc(NC(=O)CN2CCOCC2)sc1-c1ccccc1	0	0	0	0	50	0
Cc1ccccc1OCCn1c(=O)sc2ccccc21	0	0	0	0	63	0
C[C@@H]1CCCCO[C@H](CN(C)C(=O)Nc2ccc(C(F)(F)F)cc2)[C@@H](C)CN([C@@H](C)CO)C(=O)c2cc(NS(=O)(=O)c3ccc(Cl)cc3)ccc2O1	-	-	-	-	0	-
O=C(Nc1cccnc1Cl)c1cc2c(s1)-c1ccccc1OC2	0	0	0	0	46	0
CO[C@H]1CC[C@@H]2CCN(C)C(=O)[C@H](C)N(C)C(=O)c3cc(C#N)ccc3OC[C@@H]1O2	-	-	-	-	0	-
Cc1ccc2cc3cc(C(=O)NC4CCCCC4)oc3nc2c1	0	0	0	0	47	0
C[C@H]1CN([C@@H](C)CO)C(=O)c2cccc(NC(=O)C3CC3)c2O[C@@H]1CN(C)S(C)(=O)=O	-	-	-	-	0	-
COc1cccc2c1OCC(C(=O)Nc1nccs1)=C2	0	0	?	0	?	119
O=C(c1ccc(Br)cc1)c1coc2ccc(O)cc12	-	0	40	0	-	?
O=C(O)/C(=C\c1ccc(Cl)c([N+](=O)[O-])c1)c1ccc(S(=O)(=O)N2CCCCC2)s1	0	0	0	0	-	0
C[C@H]1CN([C@@H](C)CO)C(=O)c2cc(NC(=O)C3CCCCC3)ccc2O[C@@H]1CN(C)C(=O)Nc1ccc2c(c1)OCO2	-	-	-	-	0	-
CC(CNC(=O)c1ccccc1Cl)c1ccccc1 (stereo not given)	-	0	0	0	48	0
SMILES	PHOSPHO1 inh	APOBEC3A inh	Wnt act	A3G deaminase	esBAF inh	MITF act
Nc1ccc(C#Cc2ccc3sc4ccccc4c(=O)c3c2)cc1	-	0	0	0	43.3	0
O=C(O)c1ccc(NC(=O)c2cccc(S(=O)(=O)Nc3ccc(C(=O)O)cc3)c2)cc1	0	0	0	0	0	0
Cc1noc(C)c1NC(=O)N(C)C[C@@H]1OCCCC[C@@H](C)Oc2ccc(NC(=O)c3ccncc3)cc2C(=O)N([C@H](C)CO)C[C@@H]1C	-	-	-	-	0	-
Cc1c(C(=O)OCC(=O)N2C(C)CCCC2C)oc2ccccc12 (stereo not given)	0	0	0	0	76	0
O=C(N[C@H]1CC[C@@H](CCNC(=O)C2CCOCC2)O[C@@H]1CO)c1ccncc1	-	-	-	-	0	-
O=C(Nc1nc2ccsc2c(=O)s1)c1ccc(F)cc1Cl	0	0	52	0	-	-
Cc1cc(C)n2c(Br)c(CSc3nc4ccccc4s3)nc2n1	0	0	-	0	48	0
COCOCCn1cc(CN2CCS(=O)(=O)N(Cc3ccc(-c4ccc(Cl)nc4)cc3)C(CC(C)C)C2=O)nn1 (stereo not given)	-	-	0	-	45.3	-
COc1ccc(C(=O)OCC(=O)c2c[nH]c3ccccc23)cc1OC	-	0	0	0	52	0
Cc1occc1C(=O)O/N=C(\N)c1ccc(Cl)cc1	0	0	63	0	64	-
O=C(NCc1n[nH]c(=S)n1-c1ccc(Br)cc1)c1ccc(S(=O)(=O)N2CCCC2)cc1	0	0	0	0	-	0
O=C(CN1CCCCC1)Nc1nc(-c2ccccc2)cs1	0	0	0	0	55	0
COc1ccc(NC(=O)c2noc3c2CCC3)cc1	0	0	0	0	95	-
